# Measured values as given in PubChem BioAssay AID1041 (National Center for Advancing Translational Sciences (NCATS), 2008).
# Unmarked numbers belong to inactive results.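 How the source made its calls: active means compound lifting p16 RNA above DMSO-treated cells by a clear fold change, a shift of a few PCR cycles; inactive means the rest, including any drop in level.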
# Assay: p16 Derepression/Induction Secondary Assay for qHTS Assay for Epigenetic Modulators
# Conditions: H358 cells, p16 mRNA RT-qPCR, 72 h; stronger effect = higher value
# From the text: NIH Molecular Libraries Screening Centers Network [MLSCN] NIH Chemical Genomics Center [NCGC] MLSCN Grant: 1 X01 MH079860-01 Assay Provider: Elisabeth D. Martinez, University of Texas SW Medical Center NCGC Assay Overview: This secondary assay characterizes selected actives identified in the qHTS of the Locus Derepression (LDR) assay (PubChem AID 597). The LDR assay detects the derepression of a GFP reporter that is stably integrated in a region of the genome of murine c127i mammary cells that is presumably silenced. Compounds that cause derepression of the locus to express GFP are identified by enumerating GFP positive cells using a laser-scanning microplate cytometer. Selected LDR actives were assayed for the induction of p16 gene expression, a gene silenced by dense methylation of its promoter. […]
# NCGC Assay Protocol Summary Exponentially growing H358 non-small cell lung cancer cells were treated daily with fresh media containing the indicated concentrations of compounds for 72 hr. Cellular RNA was extracted, quantified, DNAse treated and reverse transcribed. The resulting cDNA was amplified in TaqMan real time quantitative PCR assays (Applied Biosystems) containing validated primers specific for p16 (Hs00233365_m1). […] Gene expression was measured by fold-induction over control DMSO-treated samples (36-37 average cycle time). […]
smiles,measurement,value
CN1CSC(=S)N(C)C1,fold change,1
